Source: the supplement of paper PMC10849652
About 8,800 targets were measured; listed, in parts, are those with a hit and a random draw of the rest. About 0.5% of all pairs of compound and target were hits.

Key:
Test in all cases: log2 fold change, soluble protein after heating vs DMSO (PISA); higher = thermal stabilisation; K562 lysate, 10 uM; active = over 0.2 and 3.5 SD of the protein, either way, in both replicates (recomputed)
[1] = compound: C1=CC=C(C=C1)[C@H](COC2=CC3=C(C=C2)NC(=O)N3)NC(=O)C4=CC=CN(C4=O)CC5=CC(=C(C=C5)F)F
In short: (§1)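 The values are log-two fold changes in thermal stability compared with solvent controls and come from duplicates. They were obtained by TMTpro 16plex LC-MS/MS, with channel sums equalised, on the supernatant after 21,000xg for 90 min. That supernatant came from crude K562 extract at 1 mg/mL protein treated with 10 μM compound for 30 min, heated for 3 min across 48°C-58°C, pooled and brought to 0.5% NP-40 at 4°C.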

[2] = compound: CC1=C(SC2=C1C(=N[C@H](C3=NN=C(N32)C)CC(=O)N)C4=CC=C(C=C4)Cl)C
In short: as §1

[3] = compound: CC1=C2C(=CC=C1)N=C(N(C2=O)C3=CC=CC=C3C)CN4C=NC5=C(N=CN=C54)N
In short: as §1

[4] = compound: Cc1sc2c(c1C)C(c1ccc(Cl)cc1)=N[C@@H](CC(=O)OC(C)(C)C)c1nnc(C)n1-2
In short: as §1

[5] = compound: c1ccc([C@@H]2C[C@H]2NC2CCNCC2)cc1
In short: as §1

Measured: log2 fold change

NIFK (UniProt Q9BYG3)
inactive: [1] 0.065 | [2] 0.07 | [3] 0.015 | [4] 0.056 | [5] 0.047

OGT (UniProt O15294)
inactive: [1] 0.029 | [2] 0.012 | [3] 0.016 | [4] 0.067 | [5] 0.039

NCAPD2 (UniProt Q15021)
UniProt Q15021, sequence (Q15021 whole entry, looked up): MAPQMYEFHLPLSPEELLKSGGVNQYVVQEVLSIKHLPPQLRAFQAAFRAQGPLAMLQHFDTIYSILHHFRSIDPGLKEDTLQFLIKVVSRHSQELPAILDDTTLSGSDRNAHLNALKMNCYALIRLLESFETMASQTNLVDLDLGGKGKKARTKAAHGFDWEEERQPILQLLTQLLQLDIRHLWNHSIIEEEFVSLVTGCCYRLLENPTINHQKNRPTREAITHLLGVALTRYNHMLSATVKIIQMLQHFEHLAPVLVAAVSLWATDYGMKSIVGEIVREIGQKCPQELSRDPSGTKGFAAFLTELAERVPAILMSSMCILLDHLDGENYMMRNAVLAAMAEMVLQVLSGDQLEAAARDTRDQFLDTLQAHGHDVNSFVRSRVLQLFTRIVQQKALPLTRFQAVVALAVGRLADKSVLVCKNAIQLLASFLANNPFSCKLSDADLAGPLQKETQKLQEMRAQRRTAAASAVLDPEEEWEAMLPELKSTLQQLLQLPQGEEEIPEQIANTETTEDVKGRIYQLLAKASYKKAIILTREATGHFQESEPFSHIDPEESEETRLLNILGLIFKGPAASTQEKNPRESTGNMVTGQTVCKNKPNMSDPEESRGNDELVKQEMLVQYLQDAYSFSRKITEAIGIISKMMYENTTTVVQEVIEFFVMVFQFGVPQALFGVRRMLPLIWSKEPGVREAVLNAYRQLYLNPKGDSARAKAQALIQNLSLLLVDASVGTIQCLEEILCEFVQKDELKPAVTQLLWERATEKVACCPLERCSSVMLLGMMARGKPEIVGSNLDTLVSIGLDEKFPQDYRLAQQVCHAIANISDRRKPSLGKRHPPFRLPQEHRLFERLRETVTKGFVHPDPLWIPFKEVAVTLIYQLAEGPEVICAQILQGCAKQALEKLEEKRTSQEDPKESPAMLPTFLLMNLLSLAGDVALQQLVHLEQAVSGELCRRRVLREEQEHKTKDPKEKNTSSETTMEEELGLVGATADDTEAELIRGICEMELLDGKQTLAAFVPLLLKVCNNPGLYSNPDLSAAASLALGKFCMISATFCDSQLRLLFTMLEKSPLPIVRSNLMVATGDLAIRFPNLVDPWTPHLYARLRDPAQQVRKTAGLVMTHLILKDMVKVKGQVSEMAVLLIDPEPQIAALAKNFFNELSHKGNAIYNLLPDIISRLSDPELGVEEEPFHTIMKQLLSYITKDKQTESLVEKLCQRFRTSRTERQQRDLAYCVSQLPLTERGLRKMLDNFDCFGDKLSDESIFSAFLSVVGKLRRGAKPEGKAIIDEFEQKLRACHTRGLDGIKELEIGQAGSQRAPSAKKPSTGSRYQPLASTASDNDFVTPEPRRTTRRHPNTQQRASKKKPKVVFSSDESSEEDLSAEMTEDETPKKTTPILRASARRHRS
inactive: [1] -0.023 | [2] 0.028 | [3] 0.026 | [4] 0.008 | [5] 0.022

NUMBL (UniProt Q9Y6R0)
inactive: [1] -0.047 | [2] 0.038 | [3] 0.039 | [4] -0.096 | [5] -0.012

NCAPG (UniProt Q9BPX3)
UniProt Q9BPX3, sequence (Q9BPX3 whole entry, looked up): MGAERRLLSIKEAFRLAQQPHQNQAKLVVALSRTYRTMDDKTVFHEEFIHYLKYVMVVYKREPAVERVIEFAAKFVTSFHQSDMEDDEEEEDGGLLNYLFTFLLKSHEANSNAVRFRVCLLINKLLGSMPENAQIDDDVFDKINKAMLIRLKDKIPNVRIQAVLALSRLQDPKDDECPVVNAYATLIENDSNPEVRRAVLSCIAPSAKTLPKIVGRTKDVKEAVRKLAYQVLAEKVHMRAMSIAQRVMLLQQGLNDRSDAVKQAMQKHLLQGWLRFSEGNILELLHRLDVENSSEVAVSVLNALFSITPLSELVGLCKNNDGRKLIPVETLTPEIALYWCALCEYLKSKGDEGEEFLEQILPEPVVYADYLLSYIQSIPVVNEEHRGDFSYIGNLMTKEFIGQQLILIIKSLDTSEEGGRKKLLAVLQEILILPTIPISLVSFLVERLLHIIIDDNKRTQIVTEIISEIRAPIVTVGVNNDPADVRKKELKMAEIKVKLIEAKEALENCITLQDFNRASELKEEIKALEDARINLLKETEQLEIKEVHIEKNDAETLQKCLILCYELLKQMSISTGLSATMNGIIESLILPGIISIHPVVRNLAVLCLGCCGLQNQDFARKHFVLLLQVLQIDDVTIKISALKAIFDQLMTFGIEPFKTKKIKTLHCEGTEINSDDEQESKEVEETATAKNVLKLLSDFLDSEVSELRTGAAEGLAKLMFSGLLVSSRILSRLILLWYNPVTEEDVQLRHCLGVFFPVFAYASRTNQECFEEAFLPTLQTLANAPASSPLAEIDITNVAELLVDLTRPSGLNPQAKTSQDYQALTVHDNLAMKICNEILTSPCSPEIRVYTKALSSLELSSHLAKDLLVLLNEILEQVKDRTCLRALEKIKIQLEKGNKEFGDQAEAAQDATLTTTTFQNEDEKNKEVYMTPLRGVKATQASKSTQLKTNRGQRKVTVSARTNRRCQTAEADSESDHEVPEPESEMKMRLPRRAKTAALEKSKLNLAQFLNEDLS
inactive: [1] -0.031 | [2] 0.013 | [3] -0.007 | [4] 0.013 | [5] 0.03

PARP14 (UniProt Q460N5)
inactive: [1] 0.021 | [2] -0.003 | [3] 0.063 | [4] -0.028 | [5] -0.045

PAIP2 (UniProt Q9BPZ3)
UniProt Q9BPZ3, sequence (Q9BPZ3 whole entry, looked up): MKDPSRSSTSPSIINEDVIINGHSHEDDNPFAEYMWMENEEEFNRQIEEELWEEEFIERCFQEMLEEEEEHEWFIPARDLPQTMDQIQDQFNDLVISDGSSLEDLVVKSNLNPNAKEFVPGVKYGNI
inactive: [1] -0.009 | [2] 0.042 | [3] 0.03 | [4] 0.021 | [5] 0.036

MYO1C (UniProt O00159)
inactive: [1] -0.025 | [2] -0.038 | [3] -0.051 | [4] -0.025 | [5] 0.033

NUP160 (UniProt Q12769)
inactive: [1] -0.021 | [2] -0.027 | [3] 0.012 | [4] -0.04 | [5] 0.01

OGFOD2 (UniProt Q6N063)
inactive: [1] -0.079 | [2] 0.049 | [3] -0.07 | [4] 0.033 | [5] 0.076

PAK4 (UniProt O96013)
inactive: [1] -0.06 | [2] -0.03 | [3] -0.018 | [4] -0.021 | [5] -0.14

NUF2 (UniProt Q9BZD4)
inactive: [1] -0.03 | [2] 0.008 | [3] 0.018 | [4] 0.007 | [5] 0.016

NCOR1 (UniProt O75376)
UniProt O75376, sequence (O75376 whole entry, looked up): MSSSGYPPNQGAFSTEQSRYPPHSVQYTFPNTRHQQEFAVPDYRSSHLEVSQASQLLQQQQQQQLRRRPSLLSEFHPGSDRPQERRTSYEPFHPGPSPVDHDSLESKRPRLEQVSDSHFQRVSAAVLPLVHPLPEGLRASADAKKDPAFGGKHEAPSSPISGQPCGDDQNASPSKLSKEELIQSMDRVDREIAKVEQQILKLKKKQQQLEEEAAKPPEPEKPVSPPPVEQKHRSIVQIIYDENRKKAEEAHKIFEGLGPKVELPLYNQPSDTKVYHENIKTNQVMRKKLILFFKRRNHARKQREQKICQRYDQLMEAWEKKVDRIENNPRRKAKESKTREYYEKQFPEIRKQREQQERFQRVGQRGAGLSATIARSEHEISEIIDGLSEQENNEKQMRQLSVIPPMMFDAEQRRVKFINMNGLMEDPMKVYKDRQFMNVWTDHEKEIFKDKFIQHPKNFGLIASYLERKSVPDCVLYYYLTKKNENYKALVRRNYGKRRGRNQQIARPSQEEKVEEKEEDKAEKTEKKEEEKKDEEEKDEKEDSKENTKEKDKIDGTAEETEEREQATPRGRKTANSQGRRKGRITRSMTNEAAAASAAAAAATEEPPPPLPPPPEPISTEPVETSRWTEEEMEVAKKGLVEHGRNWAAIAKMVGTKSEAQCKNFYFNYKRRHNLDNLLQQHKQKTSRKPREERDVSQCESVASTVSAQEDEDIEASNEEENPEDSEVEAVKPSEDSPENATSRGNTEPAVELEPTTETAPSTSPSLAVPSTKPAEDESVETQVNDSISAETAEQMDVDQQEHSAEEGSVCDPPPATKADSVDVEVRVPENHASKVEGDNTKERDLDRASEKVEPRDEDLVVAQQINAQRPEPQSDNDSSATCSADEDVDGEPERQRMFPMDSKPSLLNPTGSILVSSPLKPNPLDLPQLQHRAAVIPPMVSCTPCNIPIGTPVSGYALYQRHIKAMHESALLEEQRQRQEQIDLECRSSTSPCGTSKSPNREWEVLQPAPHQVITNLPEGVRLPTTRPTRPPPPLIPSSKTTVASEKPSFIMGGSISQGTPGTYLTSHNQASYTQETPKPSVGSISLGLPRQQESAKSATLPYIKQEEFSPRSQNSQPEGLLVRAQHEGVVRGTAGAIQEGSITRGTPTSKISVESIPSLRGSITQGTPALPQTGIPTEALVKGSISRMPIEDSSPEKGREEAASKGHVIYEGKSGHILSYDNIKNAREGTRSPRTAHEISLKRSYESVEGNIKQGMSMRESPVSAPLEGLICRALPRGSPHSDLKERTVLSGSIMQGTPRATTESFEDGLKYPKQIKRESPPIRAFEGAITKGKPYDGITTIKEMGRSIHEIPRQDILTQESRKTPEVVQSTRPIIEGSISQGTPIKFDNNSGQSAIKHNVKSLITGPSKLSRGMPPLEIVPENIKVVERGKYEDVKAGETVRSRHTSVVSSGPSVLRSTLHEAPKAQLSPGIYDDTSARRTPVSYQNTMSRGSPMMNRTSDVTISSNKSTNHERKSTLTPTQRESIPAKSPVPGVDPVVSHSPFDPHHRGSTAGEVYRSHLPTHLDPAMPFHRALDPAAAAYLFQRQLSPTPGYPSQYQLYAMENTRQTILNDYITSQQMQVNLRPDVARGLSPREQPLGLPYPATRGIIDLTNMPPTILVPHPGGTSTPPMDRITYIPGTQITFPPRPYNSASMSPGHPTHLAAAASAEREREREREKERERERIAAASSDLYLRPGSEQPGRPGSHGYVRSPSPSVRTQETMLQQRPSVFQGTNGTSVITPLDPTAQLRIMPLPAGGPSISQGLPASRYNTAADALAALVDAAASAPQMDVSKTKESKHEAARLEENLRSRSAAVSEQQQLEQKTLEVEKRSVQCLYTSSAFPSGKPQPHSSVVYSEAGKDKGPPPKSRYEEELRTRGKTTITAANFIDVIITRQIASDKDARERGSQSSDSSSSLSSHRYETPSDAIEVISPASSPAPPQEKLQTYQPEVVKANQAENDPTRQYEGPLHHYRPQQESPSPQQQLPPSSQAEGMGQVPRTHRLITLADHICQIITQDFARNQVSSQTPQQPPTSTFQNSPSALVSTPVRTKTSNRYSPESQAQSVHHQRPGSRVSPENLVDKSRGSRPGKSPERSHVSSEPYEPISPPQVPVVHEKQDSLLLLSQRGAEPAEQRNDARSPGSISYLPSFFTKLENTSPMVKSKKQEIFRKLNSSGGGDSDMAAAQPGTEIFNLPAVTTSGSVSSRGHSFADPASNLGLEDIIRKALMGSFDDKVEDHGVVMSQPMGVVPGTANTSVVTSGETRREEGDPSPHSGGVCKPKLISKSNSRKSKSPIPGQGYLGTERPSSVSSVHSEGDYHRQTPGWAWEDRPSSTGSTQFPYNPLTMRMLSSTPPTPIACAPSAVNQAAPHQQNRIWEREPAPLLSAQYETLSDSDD
inactive: [1] -0.009 | [2] 0.002 | [3] 0.035 | [4] 0.015 | [5] 0.001
